Experimental data from PubChem BioAssay AID652048 (National Center for Advancing Translational Sciences (NCATS), 2013).
Several values for one entry are separate records, joined by “and”; a condition that tells them apart may be missing. Equal values may be shown once. About 2,400 (0.59%) of roughly 410,000 compounds were called active. The sample holds actives, similar compounds and a random draw of the others, so the mix is not that of the screen. No stated cut-off is given here; in the data, active means max activation above about 30%; inactive means the rest.

These compounds were tested against D(3) dopamine receptor (Homo sapiens) (UniProt P35462) (assay: qHTS of D3 Dopamine Receptor Agonist: qHTS). Details: D3R DiscoveRx beta-arrestin cells, luminescence, 90 min; hits give high values.
Outline: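 Cells at 1500/well, incubated overnight, then treated with pinned compounds (dopamine as control) for 90 min at 37 degrees C. DiscoveRx reagent added for 30 - 60 minutes at room temperature; luminescence read.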
Further: 0% is about no effect.

D(3) dopamine receptor (Homo sapiens), sequence (P35462 whole entry, looked up): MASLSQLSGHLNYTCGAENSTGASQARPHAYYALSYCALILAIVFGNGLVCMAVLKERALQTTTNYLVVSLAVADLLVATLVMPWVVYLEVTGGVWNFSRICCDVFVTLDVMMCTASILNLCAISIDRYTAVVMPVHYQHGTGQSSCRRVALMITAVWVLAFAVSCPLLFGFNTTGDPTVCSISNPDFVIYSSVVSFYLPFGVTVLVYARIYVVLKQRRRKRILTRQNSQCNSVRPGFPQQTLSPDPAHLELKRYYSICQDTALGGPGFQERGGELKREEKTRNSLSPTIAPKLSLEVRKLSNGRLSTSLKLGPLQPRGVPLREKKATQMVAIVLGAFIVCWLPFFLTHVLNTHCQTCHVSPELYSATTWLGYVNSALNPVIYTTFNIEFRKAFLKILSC

SMILES	max activation
Cc1c(-c2nsc(NC(=O)c3cccc(Cl)c3)n2)nnn1-c1ccccc1C(F)(F)F	-0.907% (inactive)
COc1ccc2cc(CNc3ccc(OC)c(OC)c3)c(=O)n(CC(=O)Nc3ccccc3F)c2c1	2.84% (inactive)
CCOc1ccc(Nc2nc(Cc3nnc(SCC(=O)c4ccc(C)cc4)o3)cs2)cc1	22.4% (inactive)
N#Cc1ccccc1Cn1cnc2nc3c(cc2c1=O)CCCC3	-7.33% (inactive)
Cc1ccc(N(CC(=O)NCc2ccc(Cl)cc2)S(=O)(=O)N(C)C)cc1	1.16% (inactive)
Cc1oc2ncnc(N3CCCCC3)c2c1C(=O)N1CCN(c2cccc(Cl)c2)CC1	-5.06% (inactive)
Cc1ccc(NC(=O)c2oc3ccc(S(=O)(=O)N4CCCCC4)cc3c2C)cc1Cl	-12.7% (inactive)
COc1cccc(OC)c1OCCN1CCN(C(=O)c2ccco2)CC1	73.2% (active)
Cc1ccc(Cl)cc1N1CCN(C(=O)c2cccn3c(=O)c4cc(Cl)ccc4nc23)CC1	1.63% (inactive)
Cc1ccc(CNC(=O)c2ccccc2CCc2ccccc2)cc1	31.4% (active)
COc1ccc(S(=O)(=O)NCc2cccn2Cc2cccc(C)c2)cc1Cl	-14.5% (inactive)
Cc1ccc(C)c(N2CCN(C(=O)CCc3c(C)nc4c(c3C)c(=O)n(C)c(=O)n4C)CC2)c1	1.37% (inactive)
COc1ccc(C(=O)COC(=O)c2c(C)noc2C)cc1Cl	-4.54% (inactive)
NC(=O)C1CCN(C(=O)COc2ccc3c4c(c(=O)oc3c2)CCC4)CC1	-9.64% (inactive)
Cc1cccc(NC(=O)N2CCC(CN3CCc4ccccc4C3)CC2)c1C	-18.9% (inactive)
CNC(=O)c1[nH]cnc1C(=O)N[C@@H](CC(C)C)C(=O)OCc1ccccc1	15.1% (inactive)
O=C(CC1C(=O)NCCN1C(=O)c1ccc([N+](=O)[O-])cc1)Nc1cccc(Cl)c1 (stereo unspecified)	38.6% (active)
CCC1(C)CC(=O)NC1=O (stereo unspecified)	-5.68% (inactive)
COc1ccc(C(=O)NC2CC2)cc1OC1CCN(C/C=C/c2ccccc2)CC1	-13.2% (inactive)
C/C(CC(=O)NCc1ccc(Cl)cc1)=N\NC(=O)COc1ccc(C)cc1Br	-14.3% (inactive)
COc1cc(OC)cc(C(=O)NCC(=O)N2CCCCCCC2)c1	-0.951% (inactive)
CCc1ccc(-n2c(=S)sc3c(=O)n(-c4ccccc4OC)c(=S)[nH]c32)cc1	0.277% (inactive)

SMILES	max activation
CCCn1nc(C(=O)NNC(=O)CSCC(=O)Nc2cc(C)on2)c2ccccc2c1=O	-7.71% (inactive)
COc1ccccc1C(=O)N1CCNC(=O)C1CC(=O)Nc1ccc(Cl)cc1 (stereo unspecified)	4.77% (inactive)
CC1(C)SC2C(NC(=O)COc3ccccc3)C(=O)N2C1C(=O)O (stereo unspecified)	2.21% (inactive) and 6.06% (inactive)
CC1(C)OC[C@@H](COC(=O)CCc2ccc(OC[C@@H](O)CNCCNC(=O)N3CCOCC3)cc2)O1	-23.2% (inactive) and -20.2% (inactive)
O=C(Cn1cnc2c(oc3ccccc32)c1=O)Nc1ccc(OC(F)(F)F)cc1	2.62% (inactive)
Cc1cccc(CNC(=O)c2cnc3sc(N4CCCCC4)nn3c2=O)c1	6.54% (inactive)
O=C(Nc1cc(Br)ccc1F)c1nc[nH]c1C(=O)NCc1ccccc1	-7.03% (inactive)
COC(=O)c1c(NC(=O)CCCOc2ccccc2)sc2c1CCC(C)C2 (stereo unspecified)	4.8% (inactive)
Cc1ccc(CNC(=O)c2cccc3c2C(=O)c2ccc(N4CCC(C)CC4)cc2S3(=O)=O)cc1	54.8% (active)
CCCCC(CC)CNC(=O)C1CCN(S(=O)(=O)c2cccc3nsnc23)CC1 (stereo unspecified)	-12.4% (inactive)
COc1ccc(S(=O)(=O)NCCSc2nnnn2-c2ccccc2)cc1	-5.06% (inactive)
C[C@H](NC(=O)c1nc[nH]c1C(=O)N[C@@H](C)C(=O)OC(C)(C)C)C(=O)OC(C)(C)C	-3.39% (inactive)
O=C(CCSCc1ccccc1F)N1CCN(c2ccc(Cl)cc2)CC1	57.2% (active)
Cc1ccc(-c2ncc(Cl)cc2-c2ccc(S(C)(=O)=O)cc2)cn1	3.29% (inactive)
COC(=O)c1ccc(NC(=O)c2cc(S(=O)(=O)N3CCC(C)CC3)cn2C)cc1	-4.24% (inactive)
Cc1cc(C)cc(C(=O)NCC(=O)OCC(=O)N2CCCCC2)c1	-0.844% (inactive)
CCS(=O)(=O)N1CCC(N2CCN(c3ccccc3)CC2)CC1	64.6% (active)
CCC(Cc1ccccc1)NS(=O)(=O)c1ccc2c(c1)NC(=O)CS2 (stereo unspecified)	34.1% (active)
COc1cc(-n2c(C)nc3cc(C(=O)NCc4ccco4)ccc32)cc(OC)c1OC	-12.8% (inactive)
Cc1ccccc1CNC(=O)c1cccc(NC(=O)c2nsc3ccccc23)c1	8.47% (inactive)
O=C(CCc1cn(Cc2ccc(F)cc2)c2ccccc12)NC1CCCCC1	-6.69% (inactive)
CCOC(=O)c1c(NC(=O)/C=C/c2ccc(OC)cc2)sc2c1CCC(C)C2 (stereo unspecified)	59.2% (active)

SMILES	max activation
COc1ccc(N(Cc2ccc(N(C)C)cc2)C(=O)c2ccc(S(C)(=O)=O)cc2)cc1	-1.61% (inactive)
COc1ccccc1CNS(=O)(=O)c1ccc2c(c1)NC(=O)CS2	5.98% (inactive)
CCCn1c2ccccc2c2cnn(CC(=O)N3CCCC(C(=O)OCC)C3)c(=O)c21 (stereo unspecified)	6.55% (inactive)
COc1ccc(N2CCN(C(=O)CCSCc3ccccc3F)CC2)cc1	1.03% (inactive)
CC1CCCN(c2csc3ccc(F)cc3c2=O)C1 (stereo unspecified)	5.02% (inactive)
CCC1CN(S(=O)(=O)c2cc(-c3cc(C)no3)ccc2C)c2cc(C)ccc2O1 (stereo unspecified)	-8.75% (inactive)
COc1ccc(C(=O)c2oc3ccccc3c2NC(=O)COc2cccc(C)c2)cc1	-8.79% (inactive)
Cc1cccc2c(=O)cc(CSc3ccccc3NC(=O)C(C)C)[nH]c12	3.87% (inactive)
O=C1C(c2[nH]c3ccccc3c2O)=Nc2ccccc21	-8.96% (inactive)
COc1ccc(-n2c(=O)c3ccccc3n(Cc3ccccc3Cl)c2=O)cc1	4.01% (inactive)
CN(Cc1cccc2ncccc12)C(=O)CC1C(=O)NCCN1Cc1ccc(F)cc1 (stereo unspecified)	32.9% (active)
Cc1ccc(CNC(=O)Cc2cn(C)c3ccccc23)cc1	-3.47% (inactive)
CC(C)c1ccccc1OCC(O)CN(CC(O)COc1cccc2ccccc12)C(C)C (stereo unspecified)	13.3% (inactive)
COCc1cccc(-c2csc(C(O)c3ccc(F)cc3)n2)c1 (stereo unspecified)	-13.4% (inactive)
COc1cc(Cl)c(NC(=O)C(NS(=O)(=O)c2cccs2)C(C)C)c(OC)c1 (stereo unspecified)	6.54% (inactive)
C#C[C@]1(O)CC[C@H]2[C@@H]3CCC4=C/C(=N/O)CC[C@@H]4[C@H]3CC[C@@]21CC	4.22% (inactive)
NS(=O)(=O)c1ccc(NC(=O)/C=C/c2ccccc2Cl)cc1	2.71% (inactive)
COC(=O)c1c(NC(=O)C(C)Oc2ccc(Cl)c(C)c2)sc(C)c1C (stereo unspecified)	-8.23% (inactive)
CCCN(CCc1ccccc1)C1CCc2c(O)cccc2C1 (stereo unspecified)	110% (active)
CCOc1cc(/C=C(\C#N)C(=O)Nc2ccccc2C)ccc1OCc1cc(=O)n2nc(CC)sc2n1	-12.7% (inactive)
CCc1ccc(S(=O)(=O)Nc2cc3c(cc2N2CCCCC2)n(C)c(=O)c(=O)n3C)cc1	33.6% (active)
CCOc1ccc(OCC)c(Nc2nc3ccccc3n3nnnc23)c1	5.21% (inactive)

SMILES	max activation
CN(Cc1ccccc1)C(=O)c1cc2c(=O)n(C)c3ccccc3c2s1	-16.8% (inactive)
CCC(=O)N1CCC(C(N)=O)(N2CCCCC2)CC1	1.17% (inactive)
CCOC(=O)c1ccc(NC(=O)c2nc[nH]c2C(=O)NCc2ccccc2)cc1	56.5% (active)
COc1ccccc1CNS(=O)(=O)c1cc(Br)cc2c1N(C(C)=O)C(C)C2 (stereo unspecified)	-15.9% (inactive)
CO/N=C(\C(=O)N[C@@H]1C(=O)N2C(C(=O)O)=CCS[C@H]12)c1csc(N)n1	3.03% (inactive)
COc1ccc(CCNC(=O)CCCn2c(=O)c3ccccc3n(Cc3ccc(C)cc3)c2=O)cc1OC	-1.49% (inactive)
Cc1ccc(C(=O)COC(=O)CCN2C(=O)C3C4CCC(C4)C3C2=O)cc1C (stereo unspecified)	-16.9% (inactive)
CSc1ccc(CCNC(=O)C2CCN(c3nnc(-n4cccc4)s3)CC2)cc1	-2.44% (inactive)
C=C1C(=C/C=C2\CCC[C@]3(C)[C@@H]([C@H](C)CCCC(C)(C)O)CC[C@@H]23)C[C@@H](O)C[C@@H]1O	31.6% (active)
COC(=O)C1CC2=C(CC(C)(C)CC2=O)N(c2ccccc2)C1=O (stereo unspecified)	32.1% (active)
CCc1ccccc1NC(=O)CN(C)S(=O)(=O)c1ccc2c(c1)c(=O)n(C)c(=O)n2C	-4.93% (inactive)
O=C(CSc1nc2ccccc2c(=O)[nH]1)Nc1nc(-c2ccc(Br)cc2)cs1	37.7% (active)
CCOc1ccc(-c2cc3c(=O)n(CC(=O)NCc4ccc(OC)cc4)ccn3n2)cc1	-2.91% (inactive)
Cc1ccc(-c2nn3c(=O)cc(CN4CCN(C(=O)Nc5cccc(C(F)(F)F)c5)CC4)nc3s2)cc1	5.13% (inactive)
O=C(CSc1nccn1-c1ccc(F)cc1)Nc1cccc2ccccc12	7.68% (inactive)
CCN1CCN(C(=O)Cn2nc(C)n3c(cc4c(OC)cccc43)c2=O)CC1	75.8% (active)
C=CCOc1c2ccc(C(=O)N(CC)c3ccc(OC)cc3)cc2nn1C	36.4% (active)
CSc1ncnc2c1ncn2CC(=O)C1CCC2C3CCC4=CC(=O)CCC4(C)C3CCC12C (stereo unspecified)	53.2% (active)
Cc1ccc(N(Cc2ccc(C(=O)Nc3ccccc3C(=O)NCc3ccco3)cc2)S(C)(=O)=O)cc1C	33.8% (active)
O=C(Nc1ccon1)c1nc[nH]c1C(=O)NCc1ccccc1	12.3% (inactive)
